We go through 100 molecules from PubChem BioAssay AID602449 (Sanford-Burnham Center for Chemical Genomics, 2012).

The campaign covered roughly 360,000 compounds. About 5,000 (1.4%) were called active. This is one part of a sample in which actives are shown more often than they occur. Unmarked numbers belong to inactive results.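 The calls were made as follows: active = inhibition of 50% or more, scaled per plate between neutral and stimulator controls; inactive = the rest.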

This assay in a line: blockers of Ca2+-induced mitochondrial swelling – biochemical, isolated mouse mitochondria, absorbance, primary screen (AID 602449).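 Also: 0% = DMSO wells given calcium and 100% = 1 mM EGTA wells.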 The note with it: 30 min, at 10 µM, stronger effect = higher value.
For `Cc1ccc(Nc2c3c(nc4ccccc24)CCC3)cc1`, the inhibition (commonly the change of the read-out against control, counted positive when it falls) is 79.8% (active).

For the molecule `CC12CN(NC(=O)c3ccc(Cl)cc3)C3(C#N)CC1CCC23C` (stereo not given), the inhibition is 8.6%. Under `CCOC(=O)C1CCCN(C(=O)c2cccc3ccccc23)CC1` (stereo not given) stands 0%; under `O=C(CSCc1ccc(Br)cc1)Nc1ccc(S(=O)(=O)N2CCCCCC2)cc1`, 58.6% (active). Under `CCC(c1nc2ccccc2[nH]1)n1c(=O)c(-c2cccs2)nc2ccccc21` (stereo not given) stands 2.6%. For the molecule `O=C1N=C2SCCN2/C1=C\c1c(Cl)cccc1Cl`, the inhibition was -0.2%.

Regarding `COc1ccccc1OCCNc1cc(N2CCOCC2)ccc1[N+](=O)[O-]`, the inhibition was 2.8%. In the case of `Cc1ccc(OCc2nnc(NC(=O)OCC(C)C)s2)cc1` it was 0%.

With `COc1ccc(S(=O)(=O)Nc2ccc3oc(C)c(C(C)=O)c3c2)cc1`, the inhibition was 93.4% (active). Under `CC/C(=N\NC(=S)NC(C)C)c1ccc(OC(F)F)cc1` stands 1.8%; under `COC(=O)c1ccc(C(=O)NC2CC(C)(C)Cc3c2cnn3-c2ccc(F)cc2)nc1` (stereo not given), -1.7%; under `O=C(COc1ccc(Cl)cc1)NCCS(=O)(=O)N1CCN(c2ccc(F)cc2)CC1`, 1.5%.

Consider `Cc1ccc(NC(=O)c2sccc2C)cc1[N+](=O)[O-]`, for which the inhibition is -8.8%. Under `Cc1c(NC(=O)c2coc(=O)c(Br)c2)c(=O)n(-c2ccccc2)n1C` stands 0.9%; under `Cc1ccc(Nc2c(O)nc[nH]c2=O)cc1C`, -0.6%; under `O=C(CN1CCN(c2ccccc2O)CC1)NC(=O)NCc1ccccc1`, 1.2%. Under `N#Cc1ccc(C(=O)Nc2nc(-c3cccs3)c(C(=O)C(F)(F)F)s2)cc1` stands 87.5% (active); under `COc1cccc(C(=O)CC(=O)C(=O)Nc2ccc([N+](=O)[O-])cc2C)c1`, -17.7%. `O=C(Nc1ccc(C2CC2(Cl)Cl)cc1)c1cccc([N+](=O)[O-])c1` (stereo not given): the inhibition is 77.1% (active). `CCCc1nn(C)c2c(=O)[nH]c(-c3cc(S(N)(=O)=O)ccc3OCC)nc12`: the inhibition was -0.3%. In the case of `O=C(Nc1nc2c(F)cc(F)cc2s1)C1COc2ccccc2O1` (stereo not given) it was 63.7% (active); in that of `COc1ccccc1CSc1ncc(-c2ccc([N+](=O)[O-])cc2)[nH]1`, 24.2%.

Take `CCOC(=O)c1ccc(N/C(=N/S(=O)(=O)c2ccccc2)c2ccccc2)cc1`: the inhibition was 1.7%. In the case of `O=C(CCCN1C(=O)C2C3C=CC(C3)C2C1=O)N1CCN(c2ccccc2)CC1` (stereo not given), the inhibition is -1.6%. Regarding `O=C(c1ccc(-c2ccccc2)cc1)C1CCCN(C(=O)c2cncs2)C1` (stereo not given), the inhibition is -1.8%. Under `C[C@@H](CN1CCC[C@H]1CN1C(N)=NC[C@@H]1Cc1ccccc1)N1C[C@@H](Cc2ccccc2)N(CCCC2CCCC2)C1=N` stands 73.7% (active); under `Cc1ccc(C)c(S(=O)(=O)N2CCN(CC(=O)Nc3ccc([N+](=O)[O-])cc3)CC2)c1`, 7.1%. Under `CCCCN(CCCC)CCC(O)c1cc2c(Cl)cc(Cl)cc2c2cc(C(F)(F)F)ccc12` (stereo not given) stands 112% (active); under `O=C(Cn1nc(CNc2ccc(Cl)cc2)[n+]2c1CCCCC2)c1ccc(Cl)cc1`, 29.5%; under `Cc1ccc(F)cc1NC(=O)CSCc1c(C)noc1C`, -0.3%. In the case of `CCc1cc(=O)oc2cc(C)cc(OC(C)C(=O)O)c12` (stereo not given) it was 1.3%.

Turning to `O=C1c2ccccc2C2=Nc3ccccc3SC(c3ccccc3F)C12` (stereo not given), the inhibition is 93.3% (active). For `COc1ccc(S(=O)(=O)N(C)CC(=O)N2CCCC2)cc1`, the inhibition is -2.1%. Under `CCOC(=O)Cc1csc(SCC(=O)NC(C)C23CC4CC(CC(C4)C2)C3)n1` (stereo not given) stands -0.5%. In the case of `CCOc1ccc(CN2CCN(Cc3ccon3)CC2CCO)cc1` (stereo not given) it was -1.1%. Under `C#CCCCc1nc2ccccc2c(=O)n1N` stands 5.8%; under `CCOc1cc(CNn2c(C)nnc2SCC(=O)NC(C)(C)C)ccc1OCC(=O)NC(C)(C)C`, -1.3%. With `CCn1c(NC(=O)c2ccccc2)c(-c2cccs2)c(=O)c2ccccc21`, the inhibition was 1.4%. In the case of `NC[C@H](Cc1ccccc1)NCCc1cc(C(F)(F)F)cc(C(F)(F)F)c1` it was 88.5% (active); in that of `O=C(CSc1ncn[nH]1)Nc1nc(-c2cccc([N+](=O)[O-])c2)cs1`, 8.3%; in that of `O=S1(=O)CC(NCc2ccccc2)C(Nc2ccc(Cl)cc2)C1` (stereo not given), -0.2%. Regarding `Fc1ccc(N2N=C(c3cccs3)CC2c2ccco2)c(F)c1` (stereo not given), the inhibition is 57.7% (active). As to `COCCSc1nnc(NC(=O)c2cc(OC)c(OC)cc2[N+](=O)[O-])s1`, the inhibition is -2.4%. In the case of `CCc1ccc(Nc2n[n+](-c3ccccc3)c(-c3cccc(Cl)c3Cl)s2)cc1` it was 57.1% (active); in that of `COc1ccc(S(=O)(=O)N2CCCCC2)cc1C(=O)NC1CCS(=O)(=O)C1` (stereo not given), 0.2%; in that of `O=C(COC(=O)c1ccc[nH]c1=O)Nc1ccc2c(c1)OC(F)(F)O2`, 3%. Under `CC(C)NS(=O)(=O)c1ccc(NC(=O)c2cccnc2)cc1` stands -1.5%; under `CC(=O)Nc1cc(-c2ccc(N3CCN(C)CC3)cc2)cn2c(-c3cccc(C(=O)N(C)C)c3)cnc12`, 0.5%; under `CCc1nc2c(OCCOc3ccc(F)cc3)cccn2c1N(C)C(=O)c1ccccc1F`, 0.6%. For `S=C(NCc1ccco1)Nc1ccc2c(c1)OCCO2`, the inhibition is -2.6%. On to `CCc1ccc(NC(=O)N[C@H](C(=O)O)C(C)CC)cc1` (stereo not given in full), for which the inhibition is -1.3%. As for `CCOC(=O)/C=C/c1ccc(C(F)(F)F)cc1S(=O)(=O)NC(C)(C)C`, the inhibition is 2.5%. Turning to `CC12CN3CCN(CC(C3)/C1=N\NC(=O)c1ccccc1N)C2`, the inhibition was 2.6%. Under `Fc1ccccc1CNC(=S)Nc1ccc(Cl)cc1` stands 102% (active). Under `O=C(O)CC/C(=C\c1cc2c(cc1Br)OCO2)c1nc2ccccc2s1` stands 0.4%; under `COc1ccc(/C=C/c2nnc(NC(=O)C(C)C)s2)cc1`, 2.7%; under `CCc1cccc(NC(=S)N(CCN(C)C)C2CCN(C(C)C)CC2)c1`, -1.2%. Under `Cc1ccc(OC(=O)c2c(C)nn(-c3ccccc3)c2C)cc1` stands -0.9%.

Consider `CCc1ccccc1NC(=O)CN(C)C(=O)COc1ccc(C)nc1[N+](=O)[O-]`, for which the inhibition is 14.3%. Consider `CCOc1ccc(S(=O)(=O)N2CCC(C(=O)NCc3ccccn3)CC2)cc1Cl`, for which the inhibition is -0.8%. In the case of `CCc1ccc(C(=O)CSc2nnc(C)c(=O)[nH]2)cc1` it was 0.8%; in that of `CCc1cc2c(SCC(=O)Nc3ncc(Cl)c(C)c3Cl)ncnc2s1`, 46.1%; in that of `Cc1nc2c(OCC(=O)C(C)(C)C)cccn2c1N(C)Cc1cccs1`, 2.6%. Under `CS(=O)(=O)N(CC(=O)Nc1ccc(F)cc1)C1CCCCC1` stands 1.1%; under `O=C(Cc1cccc2ccccc12)NNC(=O)Nc1ccc(Cl)cc1`, 72.6% (active); under `Cc1c(C)n2c(SCC(=O)NC3CCCC3)nnc2[nH]c1=O`, -1.2%. As for `Cc1ccc(S(=O)(=O)N(CC(=O)Nc2cccc([N+](=O)[O-])c2)Cc2ccc(Cl)cc2)cc1`, the inhibition is 80.3% (active). Under `O=C(NNC(=O)c1cccc(S(=O)(=O)Nc2ccc(Cl)cc2)c1)c1ccc(=O)[nH]c1` stands -1.3%; under `Cc1nc(N2CCOCC2)c2c(C)c(C(=O)Nc3ccc(C(F)(F)F)cc3)sc2n1`, 72.5% (active). In the case of `CN(Cc1c(F)cccc1Cl)S(=O)(=O)c1cccs1` it was -1.8%. Take `COC(=O)c1ccc(Sc2ccc(F)cc2)c(N)c1`: the inhibition was -3%.

Regarding `CC1(C)CCSC(/C=C/c2ccccc2)=N1`, the inhibition is 1.3%. In the case of `CN1CCN(c2ccc([N+](=O)[O-])c(Sc3nc4ccccc4[nH]3)c2)CC1` it was -0.9%. Under `Cc1cc(C)c(NC(=O)C[N+](C)(C)CC(O)COc2cccc3ccccc23)c(C)c1` (stereo not given) stands 80.5% (active); under `O=C(c1ccc(N2CCCC2=O)cc1)N1CCN(c2ccc(C(F)(F)F)cc2[N+](=O)[O-])CC1`, 74.9% (active); under `Cc1cc(C(=O)OCC(=O)NCc2ccco2)c(C)n1-c1ccccc1`, -0.8%. In the case of `COC(=O)Cc1ccc(OCC(=O)Nc2ccc(OC(F)(F)F)cc2)cc1` it was 0.1%. Take `CCC(C)NC(=O)c1nn(C)c(=O)c2ccccc12` (stereo not given): the inhibition is -0.2%. In the case of `COc1ccc2c(c1)c(=Cc1ccc(N(C)C)cc1)c1cc(-c3ccccc3)[n+](C)n12` it was 80.7% (active); in that of `COc1ccc(C(O)c2nc(-c3ccc4c(c3)OCO4)cs2)cc1` (stereo not given), 2.5%; in that of `Cc1cc(C)cc(OCC(=O)Nc2cc(NC(=O)COc3cc(C)cc(C)c3)cc(C(=O)O)c2)c1`, 1.6%. Under `Cc1noc(C)c1S(=O)(=O)Nc1cc(C(F)(F)F)ccc1N1CCOCC1` stands 4.6%; under `CCCNC(=O)C1(C)CCN1C(=O)C1(c2ccccc2)CC1` (stereo not given), -0.6%; under `O=C(CSc1ccc(C(F)(F)F)cc1[N+](=O)[O-])NCCOc1ccccc1`, 18%. In the case of `CC(=O)Nc1ccc(C(=O)CSc2nc3ccc(C)cc3[nH]2)cc1` it was -1.5%; in that of `CCOC(=O)N1CCC(NC(=O)C(NS(=O)(=O)c2ccc3c(c2)CCN3C(=O)CC)C(C)C)CC1` (stereo not given), -0.2%; in that of `CCN(CC)C(=O)Oc1ccc(OC(=O)N(CC)CC)cc1`, -0.8%. In the case of `CS(=O)(=O)c1ccccc1C(=O)Nc1ccc2sccc2c1`, the inhibition is -0.4%. Under `COc1ccc(NC(=O)CN(C)C(=O)c2cccc(S(=O)(=O)N3CCN(c4ccccc4)CC3)c2)cc1` stands 1.3%; under `Cc1ccc(NS(=O)(=O)c2ccc(F)cc2)nc1`, -0.6%. Under `Cc1cccc(NC(=O)NC2(C)CCS(=O)(=O)C2)c1` (stereo not given) stands -3.1%; under `CCCOC(=O)CC1C(=O)NCCN1Cc1ccc(F)cc1` (stereo not given), 0.6%. For `Cc1ccc(NC(=O)Nc2cc(-c3ccccc3)nn2C)cc1Cl`, the inhibition was 83.1% (active). Under `c1ccc2c(CSCc3nc4ccccc4[nH]3)cccc2c1` stands 74.4% (active); under `COc1cccc(N(C(=O)c2snc(C(N)=O)c2N)C(C(=O)NCC2CCCO2)c2c[nH]c3ccccc23)c1` (stereo not given), -1.8%. In the case of `CSCCC(NC(=O)c1cc([N+](=O)[O-])cc([N+](=O)[O-])c1)c1nc2ccccc2[nH]1` (stereo not given) it was 50.8% (active); in that of `C[C@H](NC(=O)NCCc1ccccc1)C(=O)O`, -2.9%; in that of `O=C(OC1CC2CC1[C@H]1CCCCN1C2=O)N1CCOCC1` (stereo not given in full), -3%.

With `CCOC(=O)c1ccc(NC(=O)Cn2cnc3cc(C)c(C)cc32)cc1`, the inhibition is 96.9% (active). Under `O=C(NCc1cc(C(F)(F)F)cc(C(F)(F)F)c1)C1CC(c2cccc(F)c2)=NO1` (stereo not given) stands 2%.
